Holding throughout (assay): NCI-60 one-dose screen, 48 h (100 = growth as untreated, 0 = no growth, -100 = all killed)
Common to all, as to settings: 10 µM unless noted

The subject of assay [1] is NCI-H23 lung.
Assay [2] has as its system NCI-H226 lung.
The subject of assay [3] is NCI-H322M lung.
In assay [4] the test system is HOP-62 NSCLC.
Assay [5] deals with NCI-H460 lung.
The subject of assay [6] is HOP-92 NSCLC.
Assay [7] deals with NCI-H522 lung.
Assay [8] deals with A549/ATCC NSCLC.
For assay [9], the system named is 786-0 renal.
The test system of assay [10] is COLO 205 colon.

The record followed here is PubChem BioAssay (NCI).

About 83,000 compounds went through this panel and 20% of them were active in at least one assay; those are over-represented in the sample as a whole.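 Negative percent growth values reflect cell death: -40 means 40% of the cells present at the start died, and -100 means all died.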 Unmarked numbers belong to inactive results. Activity calls are given as the source filed them. Rule for the calls: active = growth percent below 10; inactive = the rest.

As for `C=C1C(=O)O[C@@H]2/C=C(/C)C3=CC(=O)[C@@](C)(C[C@H](OC(=O)/C(C)=C\C)[C@@H]12)O3`, the growth in assay [1] was 6.39% (active); in assay [2] it was 34.5%; in assay [3], 89.1%; in assay [4], 82.4%; in [5], 27.2%; in assay [6], -11.8% (active). The growth is -82.3% (active) in assay [7], 72.6% in assay [8], -56.5% (active) in assay [9] and -52.1% (active) in assay [10].

Consider `COc1ccc(/C=C/C(=O)c2nnn(-c3ccc(Br)cc3)c2C)cc1OC`, for which the growth in assay [1] was 59.9%; in assay [2], 70.7%; in assay [3] it was 95.3%; in assay [4], 88.1%; in assay [5], 84.3%; in [6], 81%. Moreover, the growth is 67.7% in assay [7], 73.6% in [8], 93.5% in assay [9] and 90.4% in [10].

Take `CCCCCCNC(=O)Oc1ccc(/C(=C(\C)c2ccc(Cl)cc2)c2ccc(OCCN(C)C)cc2)cc1`: the growth in assay [1] was 76.3%; in assay [2], 101%; in assay [3] it was 78.1%; in [4], 75.5%; in [5], 6.53% (active); in [6], 38.4%. The growth was 83.5% in [7], 72.7% in assay [8], 39.8% in assay [9] and 11.6% in assay [10].

Regarding `N#C/C(=C\c1ccc2ccccc2c1)C(=O)Nc1sc2c(c1C#N)CCC2`, the growth in assay [1] is 99.5%; in [2], 94.1%; in [3], 113%; in assay [4] it was 106%; in assay [5], 104%; in assay [6], 81.4%. Further, the growth was 96.7% in assay [7], 98.4% in assay [8], 99.6% in [9] and 115% in assay [10].

For the compound `O=C(Nc1cccc(Cl)c1)Nc1nc2ccc(-c3cccc4ccccc34)cc2s1`, the growth was 24.6% in assay [1]; 57.5% in assay [2]; 71.1% in assay [3]; 61% in assay [4]; 34.1% in assay [5]; -2.69% (active) in assay [6]. Moreover, the growth is 25.8% in assay [7], 36.9% in assay [8], 82.5% in [9] and 49.7% in assay [10].

`O=S(=O)(Nc1ccc(-n2cnc3cc(-c4ccc(O)cc4)ccc32)cc1)C1CC1`: the growth in assay [1] is 101%; in assay [2], 96.2%; in assay [3], 90.9%; in [4] it was 86.8%; in assay [5], 88.7%; in assay [6], 115%. The growth was 73.7% in assay [7], 82.2% in [8], 86.6% in assay [9] and 123% in [10].

As for `CNC(=O)c1cc(Oc2ccc3nc(NC(=O)c4ccc(CN5CCCN(C)CC5)c(C(F)(F)F)c4)sc3c2)ccn1`, the growth in assay [1] was 23%; in assay [2], 82.9%; in assay [3], 32.2%; in assay [4], 11.5%; in [5], 5.57% (active); in [6], 37.7%. Also, the growth in [7] is -56.6% (active); in assay [8] it was 39.9%; in assay [9] it was -76.3% (active); in [10] it was -64.4% (active).

In the case of `O=[N+]([O-])c1ccc(-c2nnc(SCc3ccc(O)c4ncccc34)o2)cc1`, the growth in [1] was 21.5%; in [2], 36.2%; in assay [3], 40.7%; in assay [4], 21.5%; in assay [5] it was 8.58% (active); in assay [6], -13.4% (active). Also, the growth in assay [7] was 17.2%; in assay [8], 25.8%; in [9] it was 33%; in [10] it was 49.9%.

As to `CCNCc1c(-c2cccc(OC(F)(F)F)c2)[nH]c2ccc(N3CCCC3)cc2c1=O`, the growth in assay [1] is 24.9%; in [2] it was 37.1%; in [3], 30.3%; in [4] it was 29.2%; in assay [5], 8.9% (active); in assay [6], 43.4%. Further, the growth in assay [7] was 32.5%; in [8], 40.2%; in [9], 28.2%; in assay [10], 17.9%.

Regarding `COc1cc2oc(-c3cccc(NC(=O)c4cc(NC(=O)[C@H](C)N)ccc4Cl)c3)cc(=O)c2c(OC)c1OC`, the growth is 91.5% in assay [1]; 86% in [2]; 104% in assay [3]; 105% in [4]; 99.8% in [5]; 17.2% in assay [6]. For the same compound, the growth in assay [7] was 94.9%; in assay [8], 96.3%; in assay [9], 91.7%; in [10], 101%.

Turning to `C=CCn1c(SCC(=O)Nc2cccc(C(=O)/C=C/c3ccccc3Cl)c2)nc2ccccc2c1=O`, the growth in [1] was 94.7%; in assay [2] it was 91.8%; in assay [3] it was 92%; in [4], 108%; in [5], 93%; in assay [6] it was 70.7%. Moreover, the growth is 84.8% in assay [7], 86.2% in assay [8], 88% in [9] and 113% in assay [10].

Regarding `COc1cc([C@H]2OC[C@H]3[C@@H]2CO[C@@H]3c2ccc(O)c(OC)c2)ccc1O`, the growth in assay [1] is 86.3%; in assay [2], 86%; in [3] it was 91.7%; in assay [4] it was 81.2%; in assay [5], 90.3%; in [6], 91.8%. In addition, the growth is 75.8% in assay [7], 95.1% in assay [8], 101% in assay [9] and 86.9% in assay [10].

As to `Cc1ccc(NC(=O)N[C@@H](Cc2cc(F)cc(F)c2)C(=O)NC2C(=O)N3CCC[C@H]3C(=O)N3CCCC[C@H]3C(=O)N[C@@H](C)C(=O)N3C[C@H](C)C[C@H]3C(=O)O[C@H]2C)c(F)c1` (stereo not given in full), the growth in assay [1] is 35.2%; in assay [2] it was 1.32% (active); in assay [3], 52.7%; in assay [4], 33.8%; in assay [5], 15.3%; in [6] it was 4.3% (active). Further, the growth in assay [7] is 19.7%; in assay [8], 26.1%; in assay [9], 40.7%; in assay [10], -33.3% (active).

`COc1cc2cc(Oc3ccc(NC(=O)c4cccc(C(F)(F)F)c4)cc3)c(C)nc2cc1OCCN(C)C`: the growth in assay [1] was 90.4%; in [2], 95.5%; in assay [3], 104%; in assay [4], 97.9%; in assay [5] it was 47.1%; in assay [6] it was 62%. The growth in assay [7] is 99.9%; in [8], 89.2%; in [9] it was 60.1%; in assay [10] it was 95.8%.

Turning to `Cc1csc(Nc2cccc(Nc3nc(C)cs3)c2)n1`, the growth in assay [1] was 58.4%; in assay [2], 85%; in assay [3] it was 96.2%; in assay [4] it was 98.8%; in assay [5], 76.5%; in [6], 52.2%. The growth in [7] was 73.3%; in assay [8] it was 88%; in assay [9], 94.5%; in [10], 87.2%.

For the compound `COc1cc(C(=O)C[n+]2ccc3ccccc3c2)cc(OC)c1OC`, the growth in assay [1] was 96.6%; in assay [2], 95.9%; in [3], 98.3%; in assay [4], 97.3%; in [5], 101%; in assay [6], 80%. The growth in assay [7] was 92.9%; in assay [8], 105%; in [9], 102%; in assay [10] it was 103%.

As for `COc1ccc(NC(=O)[C@H](C)N)cc1C(=O)Nc1cccc(-c2cc(=O)c3c(OC)c(OC)c(OC)cc3o2)c1`, the growth was 64.4% in assay [1]; 67.2% in assay [2]; 67.7% in assay [3]; 67.3% in assay [4]; 52.4% in [5]; -4.58% (active) in assay [6]. The growth was 82% in assay [7], 76.5% in assay [8], 63.5% in [9] and 69.6% in assay [10].

Turning to `COc1ccc(-c2cc(-c3cccc4ccccc34)n3c(n2)nc2ccccc23)cc1`, the growth in assay [1] was 62.2%; in assay [2], 49.1%; in assay [3], 73.5%; in assay [4], 26%; in assay [5], 13.5%; in [6], 38.4%. In addition, the growth in assay [7] was 50.3%; in assay [8], 29%; in [9], 36.5%; in [10], 74%.

On to `O=C(COc1ccc(C2SCC(=O)N2c2ccc(F)cc2)cc1)c1ccccc1` (stereo not given), for which the growth is 95.6% in assay [1]; 91.7% in assay [2]; 98.3% in assay [3]; 95.5% in assay [4]; 108% in [5]; 76.7% in assay [6]. Also, the growth in [7] was 84.1%; in [8], 87.9%; in assay [9] it was 102%; in assay [10], 112%.

For `COc1ccc(-c2nnc(SCc3ccc(O)c4ncccc34)o2)cc1`, the growth is 38.2% in [1]; 63.7% in assay [2]; 49.3% in assay [3]; 32.2% in [4]; 14.9% in assay [5]; -2.2% (active) in [6]. Besides, the growth in [7] is 27.2%; in [8] it was 41.2%; in assay [9] it was 38.2%; in [10] it was 102%.

`COc1ccc(Oc2ccc(C3CC(c4cc(OC)c(OC)c(OC)c4)=NN3C(C)=O)cc2)cc1` (stereo not given): the growth was 24.1% in assay [1]; 17.1% in assay [2]; 46.9% in assay [3]; 48.1% in [4]; 23.8% in assay [5]; 12.2% in assay [6]. In addition, the growth in assay [7] is 20%; in [8] it was 24.8%; in assay [9] it was 29.2%; in [10] it was 11.1%.

`O=C(N/N=C\c1ccc(Cl)cc1)c1ccc2nc(-c3ccc(Br)cc3)[nH]c2c1`: the growth in assay [1] was -36% (active); in [2] it was 9.5% (active); in assay [3], 41.3%; in assay [4], -42.5% (active); in [5], -76.4% (active); in assay [6], -3.66% (active). Moreover, the growth in [7] is 10.5%; in [8], -51.7% (active); in assay [9], -73.7% (active); in assay [10] it was -33.4% (active).

For `CS(=O)c1nccc(-c2c(-c3ccc(F)c(OCCc4ccc(F)cc4)c3)nc3sccn23)n1` (stereo not given), the growth is 7.95% (active) in assay [1]; 111% in [2]; 65.4% in [3]; 99.7% in assay [4]; 59.1% in assay [5]; 47.1% in [6]. Besides, the growth in assay [7] is -61.7% (active); in assay [8] it was 101%; in assay [9], 95.3%; in assay [10] it was 102%.

`Cn1cc2c(c1)-c1c(sc3nc(-c4ccc(NC(=O)Nc5cc(C(C)(C)C)on5)cc4)cn13)CC2`: the growth in assay [1] was 50.7%; in assay [2], 51.8%; in assay [3], 75.6%; in assay [4], 16.7%; in assay [5], 27.5%; in [6], 42.8%. Moreover, the growth in assay [7] was 81.5%; in assay [8] it was 64.5%; in assay [9], -3.49% (active); in [10], 45.6%.

Take `CCc1ccc(NC(=O)N[C@@H](Cc2cccc(F)c2)C(=O)N[C@@H]2C(=O)N3CCC[C@H]3C(=O)N3CCCC[C@H]3C(=O)N[C@@H](C)C(=O)N3C[C@H](C)C[C@H]3C(=O)O[C@H]2C)c(F)c1`: the growth was 31.7% in assay [1]; -2.16% (active) in assay [2]; 46% in assay [3]; 43% in [4]; 15.4% in [5]; -0.342% (active) in assay [6]. For the same compound, the growth in [7] was 26.8%; in assay [8], 33.3%; in assay [9], 37.1%; in assay [10] it was -26.4% (active).

`CC(=O)c1ccc(NC(=O)COc2ccc(C3SCC(=O)N3c3ccc(Br)cc3)cc2)cc1` (stereo not given): the growth was 95.1% in [1]; 93% in assay [2]; 99.1% in assay [3]; 93.5% in assay [4]; 108% in assay [5]; 84.4% in assay [6]. Besides, the growth in [7] is 84.8%; in assay [8], 93.9%; in assay [9], 104%; in assay [10] it was 104%.
